# Where “and” joins values, the source holds several entries; their conditions need not be identical. Identical values can stand only once. Results filed as inconclusive are left out. Calls of active or inactive are those of the source. The call rests on the fitted dose curve; in most records, active means well fitted cell-killing curve with a large enough effect; inconclusive means small, poorly fitted or top-dose-only effect, or effect the other way; inactive means flat fitted curve, though single readings scatter.
# Experiment: qHTS assay for cell viability of HEK293 cells (AID 743288); further: nearly all actives have a fitted effect of over 50% in size
# Details: ATP luminescence (CellTiter-Glo), 18 h; max response: hits give low values
# Source text: National Center for Advancing Translational Sciences [NCATS]
# NIH Chemical Genomics Center [NCGC]
# U.S. Environmental Protection Agency [EPA]
# National Institutes of Environmental Health Sciences [NIEHS]
# National Toxicology Program [NTP]
# U.S. Food and Drug Administration [FDA]
# The CellTiter-Glo Luminescent Cell Viability Assay (Promega, Madison, WI) is a homogeneous method to determine the number of viable cells in culture based on quantitation of the ATP present, which signals the presence of metabolically active cells. This cell viability assay was used to screen environmental chemicals in the Hek293 cell line.
# Tox21 Assay Protocol Summary:
# Cell viability after compound treatment was measured using a luciferase-coupled ATP quantitation assay (CellTiter-Glo viability assay, Promega, Madison, WI) in parental HEK293 cells. Total intracellular ATP content corresponds to the number of metabolically competent cells after compound treatment. The cells were dispensed at 2,000 cells/5 uL/well in 1,536-well white/solid bottom assay plates using a Flying Reagent Dispenser (Aurora Discovery, San Diego, CA). The cells were incubated a minimum of 5 h at 37 C, followed by the addition of 23 nL of compounds dissolved in DMSO, positive controls or DMSO only using a pintool work station (Kalypsys, San Diego, CA). The assay plates were incubated for 18 h at 37 C, followed by the addition of 5 uL/well of CellTiter-Glo reagent. After 30 min incubation at room temperature, the luminescence intensity of the plates was measured using a ViewLux plate reader (PerkinElmer, Shelton, CT).
# On the % scale 0 is the no-effect control and ±100 the full control effect; potency means the concentration at half of the fitted maximal effect.
Structure (SMILES),max response,Potency
O=C(O)c1cc(O)c(O)c(O)c1,-7.89% (inactive),
CN1[C@@H]2CC[C@H]1CC(OC(=O)C(CO)c1ccccc1)C2 (some centres undefined),-4.41% (inactive),
CN(C)CCC(c1ccc(Cl)cc1)c1ccccn1 (centres undefined),-8.98% (inactive),
CC(C)OC(=O)c1cc(C(=O)OC(C)C)cc([N+](=O)[O-])c1,-14.7% (inactive),
S=c1[nH]c2ccccc2s1,3.04% (inactive) and -5.55% (inactive),
CCCCCCCCCCCCCCCC(=O)OC(C)C,-7.13% (inactive),
CCCCCCCCCCCCCCCCCC(=O)O,-8.42% (inactive) and -6.66% (inactive) and -3.76% (inactive),
c1ccc2sc(SSc3nc4ccccc4s3)nc2c1,-16% (inactive) and 1.48% (inactive),
COc1cc(CNC(=O)CCCC/C=C/C(C)C)ccc1O,-3.17% (inactive) and -17.3% (inactive),
Nc1ccc(O)c([N+](=O)[O-])c1,-18.2% (inactive) and -13.9% (inactive),
CN1CCC[C@H]1c1cccnc1,-10.2% (inactive) and -14.6% (inactive),
O=C(O)[C@H](O)[C@@H](O)[C@H](O)[C@H](O)CO,-14.1% (inactive),
Nc1ccc([N+](=O)[O-])cc1O,3.96% (inactive) and 2.89% (inactive),
O=c1cc(-c2ccccc2)oc2ccccc12,-12.4% (inactive) and -11.5% (inactive),
O=C(O)/C=C\C(=O)O,5.88% (inactive),
CC1(C)S[C@@H]2[C@H](NC(=O)[C@H](N)c3ccccc3)C(=O)N2[C@H]1C(=O)O,1.44% (inactive),
O=C(O)c1ccccc1Nc1cccc(C(F)(F)F)c1,-8.76% (inactive),
C=CCCCCCCCCC(=O)O,-1.32% (inactive),
Nc1ccc(O)c(C(=O)O)c1,-0.669% (inactive) and -7.83% (inactive),
O=C(OCc1ccccc1)c1ccccc1,-7.64% (inactive),
N=C1N=C(N)c2cc3ccccc3cc21,,44.7 µM (active)
CCCOC(=O)c1ccc(O)cc1,-5.57% (inactive) and 0.165% (inactive) and 2.13% (inactive),
CN(C)c1ccc(C(=C2C=CC(=[N+](C)C)C=C2)c2ccccc2)cc1,,3.55 µM (active)
Nc1nc2ccc([N+](=O)[O-])cc2s1,6.78% (inactive),
Nc1cc(-c2ccncc2)c[nH]c1=O,-3.39% (inactive),
CN(C)c1ccc(N=NS(=O)(=O)O)cc1,-6.45% (inactive) and -13.1% (inactive),
C#C[C@]1(O)CC[C@H]2[C@@H]3CCc4cc(O)ccc4[C@H]3CC[C@@]21C,-11.3% (inactive) and -0.854% (inactive),
O=C(Nc1ccccc1)c1cc([N+](=O)[O-])ccc1Cl,-11.7% (inactive),
CC(C)NCC(O)COc1cccc2ccccc12 (centres undefined),1.78% (inactive) and -12.1% (inactive),

# — PubChem BioAssay (NCATS)
